Measurements from ChEMBL document CHEMBL3988442, “University of Dundee, Small-Polar-MMV Screening Library” (2021).
In all, about 48,000 compounds went through this assay and about 13,000 (27%) showed an effect of 50% or more. Some of the results follow.

test system: Wolbachia pipientis; test: Anti-Wolbachia Cell-Based Screen; type: functional; parameters: scale not given: in the data most compounds retested in dose-response had high values; details: 5 µM

Question: For CCCN1CCC2(C1)c1ccccc1S(=O)(=O)N2Cc1ccc(F)cc1 (centres undefined), which “Percent Effect” value is on record?
Answer: Its value is 8.528%.

Question: Which “Percent Effect” value does the source give for O=C(O)C(F)(F)F.O=C(c1ccccc1)N1C[C@@H]2CCCO[C@@H]2[C@H](N2CCOCC2)C1 here?
Answer: Its value is -6.046%.

Question: Cc1cc(CNC(=O)[C@H]2CCCCN2C(=O)OC(C)(C)C)on1 was tested. Which “Percent Effect” value did it give?
Answer: The value was -34.39%.

Question: For Cc1ccccc1Cc1cnc(NC(=O)C2CNC(=O)N2)s1 (centres undefined), which “Percent Effect” value is on record?
Answer: Its value is 1.413%.

Question: For COCC(NC(=O)c1cc(NC(C)=O)ccc1Cl)c1ccnn1C (centres undefined), which “Percent Effect” value is on record?
Answer: The value was -14.74%.

Question: Which “Percent Effect” value does the source give for CCN(Cc1ccc2c(c1)OCCO2)C(=O)NCc1nncn1CC here?
Answer: Its value is 99.19%.

Question: CCCc1cc(C(=O)N2C[C@H]3CCC[C@@]3(CO)C2)[nH]n1 was tested. Which “Percent Effect” value did it give?
Answer: The value was 14.56%.

Question: With COc1cccc(NC(=O)NCc2cnn(C)c2)c1 as the compound, how does the “Percent Effect” value read?
Answer: Its value is 90.55%.

Question: Which “Percent Effect” value does the source give for CC(=O)N1CCCC(C(=O)N2CCN(c3cnn(C)c(=O)c3)CC2)C1 (centres undefined) here?
Answer: Its value is -1.408%.

Question: How did the “Percent Effect” value turn out when Cc1nnc(NC(=O)CN2CCCC2c2noc(C3CC3)n2)s1 (centres undefined) was run?
Answer: The value was -18.02%.

Question: For CNc1nc2c(s1)C(=O)CN(C(=O)[C@@H](N)Cc1cccc(OC)c1)C2, which “Percent Effect” value is on record?
Answer: Its value is 113.9%.

Question: For Cc1cccc(CN2Cc3[nH]nc(COCC4CC4)c3C2)n1.O=C(O)C(F)(F)F, which “Percent Effect” value is on record?
Answer: The value was -6.126%.

Question: For CCn1cc(CN2CCCN(C(=O)c3ccoc3)CC2)cn1, which “Percent Effect” value is on record?
Answer: Its value is 93.78%.

Question: For CC(C)c1ncncc1C(=O)N1CCCN(Cc2cccs2)CC1, which “Percent Effect” value is on record?
Answer: The value was 14.44%.

Question: With CNC(=O)C(C)CN(C)C(=O)Nc1cc(-n2cccc2)ccc1F (centres undefined) as the compound, how does the “Percent Effect” value read?
Answer: Its value is 4.281%.

Question: With O=C(O)[C@H]1CCCN1CCOc1cccc(Cl)c1 as the compound, how does the “Percent Effect” value read?
Answer: Its value is -3.257%.

Question: How did the “Percent Effect” value turn out when CN(C)C(=O)CNC(=O)Nc1cccc(Cl)c1SC(F)F was run?
Answer: The value was -14%.

Question: For CSc1ccc(NC(=O)COCc2ccccc2)nc1, which “Percent Effect” value is on record?
Answer: Its value is -20.64%.

Question: Which “Percent Effect” value does the source give for COc1cccc(OC)c1C(=O)NCC(c1cccn1C)N1CCCC1 (centres undefined) here?
Answer: Its value is 106.6%.

Question: For Cc1nonc1-c1nc(C(C)C)nn1-c1ccc2c(c1)OCO2, which “Percent Effect” value is on record?
Answer: The value was -15.14%.

Question: Cc1cc(N2CCCN(C(C(=O)O)c3cccc(C)c3F)CC2)ccn1 (centres undefined) was tested. Which “Percent Effect” value did it give?
Answer: The value was 1.101%.

Question: For CCCN(CC1COc2ccccc2O1)C(=O)CCn1cncn1 (centres undefined), which “Percent Effect” value is on record?
Answer: The value was -2.229%.

Question: Which “Percent Effect” value does the source give for O=C(Cc1cn2ccsc2n1)N(Cc1ccco1)CC1CCCO1 (centres undefined) here?
Answer: Its value is 1.448%.

Question: For Cc1cc(C(=O)N2CCC3(CCCN(CC4CC4)C3=O)C2)c(C)n1C (centres undefined), which “Percent Effect” value is on record?
Answer: The value was -3.042%.

Question: Which “Percent Effect” value does the source give for CCN(CCc1nc2cc(C)ccc2[nH]1)C(=O)COC here?
Answer: The value was 16.32%.

Question: For Cc1nc(NC(=O)c2nn(-c3ccc(F)cc3C)cc2O)n[nH]1, which “Percent Effect” value is on record?
Answer: The value was 158.1%.

Question: O=C(NCCn1ccnc1)c1csc(Br)c1 was tested. Which “Percent Effect” value did it give?
Answer: The value was 7.312%.

Question: How did the “Percent Effect” value turn out when O=C(CCN1C(=O)CCC1=O)Nc1ccc(Oc2ccc(Cl)cc2)nc1 was run?
Answer: The value was -10.42%.

Question: For COc1ccccc1CN1CC[C@H]2[C@@H](C1)[C@H](c1ccsc1)CN2C(C)=O, which “Percent Effect” value is on record?
Answer: The value was 109%.
